# This is a sample that favours compounds with a hit; in the whole collection about 1.7% have one here.
# S1P2 antag = antagonists of human S1P2 receptor | O95136 | cell-based S1P2 antagonist assay, inhibition at 5 uM | inhibition, % at 5 µM | 0.21% of 97,000 active | AID 736; in the data active = inhibition above about 45%;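 also: CRE beta-lactamase reporter cells expressing human S1P2 stimulated with S1P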
# Target sequence (O95136 whole entry, looked up): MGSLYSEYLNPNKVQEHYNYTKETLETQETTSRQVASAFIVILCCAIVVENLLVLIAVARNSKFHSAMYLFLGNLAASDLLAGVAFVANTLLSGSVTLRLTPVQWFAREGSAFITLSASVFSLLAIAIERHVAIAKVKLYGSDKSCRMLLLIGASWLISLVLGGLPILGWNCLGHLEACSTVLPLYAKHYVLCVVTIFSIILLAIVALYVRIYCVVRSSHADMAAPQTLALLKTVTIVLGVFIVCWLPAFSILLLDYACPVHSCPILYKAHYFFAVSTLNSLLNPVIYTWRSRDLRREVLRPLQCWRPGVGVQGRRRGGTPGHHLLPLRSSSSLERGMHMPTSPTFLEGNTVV
# GALR2 agonist = agonists of human galanin receptor 2 (GALR2); GALR2-expressing cells, agonist activation read-out; activation, % (concentration not given with the values); 0.48% of 140,000 active; AID 803; in the data active = activation above about 5%, passing the limit was not always enough
# S1P2 agonist = S1P2 (human) receptor agonism. S1P2-expressing cell line, agonist reporter read-out. activation, % at 4.5 µM. AID 729. 0.46% of 97,000 active. O95136; in the data active = activation above about 16%
# MRP-1 activ = activates MRP-1; AID 799; viability increase, % at 10 µM; H69AR cells + doxorubicin, viability rescue, CellTiter-Glo; 0.61% of 140,000 active;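 active = viability gain under doxorubicin at or above a set limit, the compound median plus 3 SD, cut at about 4.7% in these data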;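 also: MRP-1 overexpressing cells given doxorubicin 25 µM after compound pretreatment; 18-22 h compound pretreatment then 72 h with doxorubicin before readout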
# GALR2 antag = GALR2 (human) receptor antagonism | O43603 | GALR2-expressing cells, antagonist mode | inhibition, % at 4 µM | 0.39% of 140,000 active; in the data active = inhibition above about 27%;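 also: cells stimulated with galanin 1-16 at roughly its EC80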
# MRP resist rev = compounds reversing MRP-mediated drug resistance | H69AR cells + 2 uM doxorubicin, CellTiter-Glo, 72 h | differential viability (reversal), % at 10 µM | 0.04% of 85,000 active;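 active = viability drop by adding the cancer drug above about 55%, with treated viability meeting a 40% cutoff, limit read from the data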;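 also: larger differential means the compound sensitizes cells more to doxorubicin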
# GALR2 ag confirm = confirmation of human galanin receptor 2 (GALR2) agonists | shares compounds with GALR2 agonist | GALR2-expressing cells, agonist activation | activation, % at 5.6 µM | 10% of 460 active | AID 864; in the data active = activation above about 8.4%
# BLA activ ctr = beta-lactamase activation, GALR2 counterscreen | shares compounds with GALR2 agonist | CHO NFAT-bla reporter, beta-lactamase FRET activation | activation, % at 5.6 µM | 10% of 460 active | AID 865;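 active = activation above the screen-wide mean activation plus 3 SD, cut at about 8% in these data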
# Hits are given with their value; . = inactive; / = not tested or not shown; ! = not active in a repeat.
SMILES,S1P2 antag,GALR2 agonist,S1P2 agonist,MRP-1 activ,GALR2 antag,MRP resist rev,GALR2 ag confirm,BLA activ ctr
Nc1c(C(=O)Nc2ccc(S(=O)(=O)N3CCCC3)cc2)sc2nc3ccc(OC(F)(F)F)cc3cc12,/,18,/,.,.,/,.,.
COc1ccc(C(=O)NCc2ccc3c(c2)OCO3)cc1S(=O)(=O)NCc1ccc(Cl)cc1,/,.,/,.,.,/,/,/
CN1CCN(C(=S)Nc2cc([N+](=O)[O-])ccc2Cl)CC1,/,.,/,.,.,/,/,/
C/C(=N\NC(=O)c1cccc(Cl)c1)C1C(=O)c2ccccc2C1=O,/,.,/,.,.,/,/,/
CS(=O)(=O)NCCCNc1ccc(Cl)cc1[N+](=O)[O-],.,58.0,.,.,.,.,.,.
CCCCCCc1cc2cc(C(N)=O)c(=N)oc2cc1O,.,104.6,38.8,.,.,.,.,23.1
O=C(NCCc1ccccc1)c1ccc(CS(=O)(=O)Cc2ccccc2F)o1,.,.,.,.,.,.,.,.
CC(c1ccco1)N(C(=O)c1ccccc1NS(=O)(=O)c1ccc(Cl)c([N+](=O)[O-])c1)c1ccccn1 (configuration not stated),/,.,/,.,.,/,/,/
CCOC(=O)c1ccc(NC(=S)N2CCSC2c2ccc(Br)cc2)cc1 (configuration not stated),/,17.2,/,.,.,/,17.3,37.8
CCCCc1cc(O)c(CCCC)c(O)c1,.,9.8,.,.,.,.,12.4,26.6
COc1ccc(S(=O)(=O)n2nc(-c3cc(OC)c(OC)c(OC)c3)cc2N)cc1OC,/,.,/,.,.,.,/,/
CC(=O)N1N=C(c2ccc(C)cc2)OC1c1ccc(C)cc1 (configuration not stated),.,76.9,.,.,.,.,.,.
CCC(C)(C)NC(=O)C(c1cccn1C)N(Cc1ccc(OC)cc1)C(=O)Cn1nnc2ccccc21 (configuration not stated),.,.,.,.,.,.,.,.
O=C(Nc1ccccc1-c1ccccc1)c1ccc(Br)o1,.,13,.,.,.,.,.,.
CCn1c(=O)cc(OCC(=O)Nc2cccc(C)n2)c2ccccc21,.,120,.,.,.,.,.,.
NC(=O)CC[C@H](NC(=O)OCc1ccccc1)C(=O)OCc1ccc(Cl)cc1,/,.,/,.,.,/,/,/
CC(C)N(C1=N/C(=C\c2ccco2)C(=O)N1c1ccccc1)C(C)C,.,.,.,.,.,/,.,9.2
COc1ccc(/C=N/Nc2ccccc2)cc1Cn1nc(C)c([N+](=O)[O-])c1C,.,.,.,.,.,.,/,/
Cc1ccc(C)c(N2CCN(c3cnn(-c4nc5ccccc5s4)c(=O)c3Cl)CC2)c1,/,.,/,.,.,/,/,/
CCOC(=O)Cn1c(=NC(=O)c2cccs2)sc2cc(C(=O)OC)ccc21,/,14,/,.,.,/,.,.
Cc1ccc2nc(SCC(=O)N(CC(C)C)c3c(N)n(CC(C)C)c(=O)[nH]c3=O)[nH]c2c1,.,40,.,.,.,.,.,.
CCOC(=O)/C(=N\Nc1ccccc1Cl)N1CCN(C)CC1,/,.,/,.,.,/,/,/
CCN(CC)S(=O)(=O)c1ccc(NC(=O)COC(=O)CCc2cc(OC)c(OC)c(OC)c2)cc1,/,.,/,.,.,/,/,/
Oc1ccccc1/C=N/Nc1ccnc(SCc2ccccc2)n1,/,23,/,.,.,/,.,.
Cc1ccc(C(=O)NC(=S)Nc2ccc(NC(=O)c3cccc(Cl)c3)cc2)cc1,/,10.1,/,.,.,/,.,.
SMILES,S1P2 antag,GALR2 agonist,S1P2 agonist,MRP-1 activ,GALR2 antag,MRP resist rev,GALR2 ag confirm,BLA activ ctr
CCSc1ncc(C#N)c(N)n1,.,.,.,.,.,.,.,.
COc1ccc2[nH]c3c(c2c1)CCn1c-3nc2ccccc2c1=O,/,8.7,/,.,.,.,.,.
C=C(C)CN1CCN(c2c(CCC#N)c(C)c(C#N)c3nc4ccccc4n23)CC1,/,12,/,.,.,.,.,.
COC(=O)C1C(O)=C(C=NCC(C)N=CC2=C(O)C(C(=O)OC)C(C)(C)CC2=O)C(=O)CC1(C)C (configuration not stated),.,.,.,.,.,.,/,/
COc1nc(N=C(N)N)nc2ccc(C)cc12,/,.,/,.,.,/,/,/
O=C(COC(=O)c1ccccc1NC(=O)C1CC1)c1ccc2c(c1)OCCO2,/,.,/,.,.,/,/,/
CCc1nc(SCCO)c2oc3ccccc3c2n1,.,.,.,.,.,.,/,/
Cc1ccc(COCC(CC(C)C)N2CCN(C(=O)c3cccc(C(F)(F)F)c3)CCC2=O)cc1 (configuration not stated),/,8.9,/,.,.,/,.,.
COC(=O)C1CCN(C(=O)COC(=O)Cn2cnnn2)CC1,.,160,.,.,.,.,.,.
CCCc1nc2sc3c(=O)n(N)cnc3c2c2c1CCCC2,/,.,/,.,.,/,/,/
Cc1ccc(CCNC(=O)c2ccc(CS(=O)(=O)Cc3ccccc3F)o2)cc1,.,.,.,.,.,.,/,/
O=C(Nc1nnc(C2CC2)s1)C1Cc2ccccc2CN1S(=O)(=O)c1ccccc1F (configuration not stated),.,.,.,.,.,.,/,/
CCOCCCNC(=O)C1CC(=O)N(C2CCCC2)C1 (configuration not stated),.,27.9,.,.,.,.,.,.
Cc1ccccc1OCCn1cc(/C=C(\C#N)C(=O)NCc2ccco2)c2ccccc21,/,.,/,.,.,/,/,/
Cn1c(SCC(=O)N2c3ccccc3CCc3ccccc32)nnc1-c1ccc(O)cc1,/,.,/,.,.,/,/,/
Cn1c(SCC(=O)N/N=C/c2ccc([N+](=O)[O-])s2)nnc1-c1ccc(Cl)cc1,/,.,/,.,.,/,/,/
Cc1oc2c(C)c3oc(=O)c4c(c3cc2c1C)CCC4,.,.,.,.,.,.,.,.
O=C(NCCC1=CCCCC1)C(=O)c1c[nH]c2ccccc12,/,.,/,.,.,/,/,/
O=c1oc2ccccc2cc1-c1nc2c(s1)CCc1ccccc1-2,/,10.4,/,.,.,/,.,.
O=c1[nH]ncn2cccc12,.,24.6,.,.,.,/,.,.
CSc1c(CC(=O)Nc2ccccc2C(F)(F)F)n(Cc2ccccc2)c2ccccc12,/,.,/,.,.,/,/,/
O=C1CC(c2cccc(Cl)c2)CC(O)=C1C=NC1CCCC1 (configuration not stated),/,.,/,.,.,/,/,/
COc1cccc2cc(-c3nnc(SCC(=O)NCCc4ccccc4)n3C)oc12,.,.,.,.,.,.,.,.
Cc1ccc(-c2csc(NC(=O)C3=COCCO3)n2)cc1,/,.,/,.,.,/,/,/
CCCCn1c(O)c(/C=C2\C=NN=C2c2ccccc2)sc1=S,/,.,/,.,.,/,/,/
SMILES,S1P2 antag,GALR2 agonist,S1P2 agonist,MRP-1 activ,GALR2 antag,MRP resist rev,GALR2 ag confirm,BLA activ ctr
COc1ccc(Nc2sc(C(=O)c3ccc(Cl)cc3)c(N)c2C(=O)Nc2ccccc2OC)cc1,.,14.1,.,.,.,/,.,.
CN(Cc1cc([N+](=O)[O-])c2cccnc2c1O)C1CCCCC1,/,23,/,.,.,/,.,.
COc1cccc(OCC(=O)Nc2c(C(=O)Nc3ccc(OC)cc3OC)oc3ccccc23)c1,/,/,/,/,/,.,/,/
N#Cc1nc(COc2ccccc2F)oc1NCCc1ccccc1,.,.,.,.,.,.,/,/
Cc1ccc(C)c(NC(=O)/C(C#N)=C/c2cn(CC(=O)NCc3ccco3)c3ccccc23)c1,/,69.6,/,.,.,/,27.4,27.5
O=C(O)CN1C(=O)C2(OCCCO2)c2ccccc21,.,.,.,.,.,.,.,.
